Structures are written as SMILES. Out of some 50,000 compounds screened, about 800 (1.6%) showed an effect of 50% or more. Shown is part of a subset that was picked to be rich in strong results.

In this assay the target is Bcl-2-like protein 10 (Homo sapiens) (UniProt Q9HD36). Nature of the assay: Phenotype converters, Bcl-B/TR3 peptide binding displacement, primary biochemical FP (AID 1240).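 Note: 0% = Bcl-B with tracer peptide and DMSO and 100% = tracer peptide lacking Bcl-B.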 To be noted: GST-Bcl-B / FITC-TR3 peptide fluorescence polarization; stronger effect = higher value; compound at 3.75 mg/L.
Bcl-2-like protein 10 (Homo sapiens), sequence (Q9HD36 whole entry, looked up): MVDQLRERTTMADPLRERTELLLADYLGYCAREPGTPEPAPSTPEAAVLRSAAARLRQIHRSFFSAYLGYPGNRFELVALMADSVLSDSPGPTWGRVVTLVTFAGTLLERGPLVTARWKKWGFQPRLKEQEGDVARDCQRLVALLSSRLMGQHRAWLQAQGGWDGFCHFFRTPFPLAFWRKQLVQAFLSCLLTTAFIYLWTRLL
On to `Cn1c(O)c(N=NC(=O)c2ccccc2NC(=O)c2ccccc2)c2ccccc21`, for which the displacement was -4%.

As to `COC(=O)c1ccc(N/C=C\C(=O)c2ccc3c(c2)OCO3)cc1`, the displacement was determined as 23.7%.

With `N/C(=N\c1nc2ccccc2o1)NC(=O)c1ccc(F)cc1`, the displacement worked out at 1.4%.

Regarding `O=S(=O)(c1ccc2ccccc2c1)N1CCC(Cc2ccccc2)CC1`, the displacement is -21.4%.

With `COc1cccc(/C=C/c2cc(C(F)(F)F)[nH]c(=O)n2)c1OC`, the displacement turned out to be 121%.

Consider `CC(C)(C)c1cc(C(=O)N/N=C\c2ccc(Cl)cc2)n[nH]1`, for which the displacement is -5.3%.

Turning to `CC1=C(C(=O)Nc2ccc(C)cc2)C(c2ccc(F)cc2)NC(=S)N1` (centres undefined), the displacement was -4.5%.

Turning to `Cc1cc(Cl)ccc1NS(=O)(=O)c1cccc([N+](=O)[O-])c1`, the displacement is -1.2%.

With `O=C(/C=C/c1ccccc1)Nc1ccc(O)c(-c2nc3ccccc3o2)c1`, the displacement is -3.2%.

In the case of `CCOc1ccc(C(=O)Nc2cccc3nsnc23)cc1Br`, the displacement is 78.2%.

In the case of `COc1cc(/C=c2\sc3nc4ccccc4n3c2=O)cc(Cl)c1OCc1ccccc1Cl`, the displacement was found to be 2.3%.

Take `O=C(c1ccc(F)cc1)N1CCN(c2cccc(Cl)c2)CC1`: the displacement amounted to 2.4%.

Consider `Cc1ccsc1/C=C1\SC(=S)N(C(C)c2ccccc2)C1=O` (centres undefined), for which the displacement is -6.6%.

In the case of `CCCCN1C(=O)/C(=C\c2ccc(N(CC)CC)cc2)SC1=S`, the displacement worked out at -18.9%.

With `COC(=O)c1ccccc1NC(=O)c1cc(-c2ccc(OC)cc2OC)nc2ccccc12`, the displacement stood at -3%.

As for `COc1ccc(CC(=O)Nc2sc3c(c2C(=O)Nc2ccccc2Cl)CCCC3)cc1`, the displacement stood at -9.7%.

Take `CCOc1cc(/C=C2\SC(=S)N(CCS(=O)(=O)O)C2=O)ccc1O`: the displacement was found to be -60.3%.

Regarding `CCOc1ccc(-c2cc(C(=O)Nc3nnc(C)s3)c3ccccc3n2)cc1`, the displacement was determined as 6.3%.

`O=c1oc2cc([N+](=O)[O-])ccc2nc1/C=C(\O)c1cccc(Br)c1`: the displacement turned out to be 3%.

Regarding `CCCC1=NN(c2ccc([N+](=O)[O-])cc2)C(=O)/C1=C\N(C)C`, the displacement was -5.5%.

On to `C[C@@H]1O[C@@H](Nc2ccc(Cl)cc2[N+](=O)[O-])[C@H](O)[C@H](O)[C@H]1O`, for which the displacement amounted to 54.7%.

Take `O=C(CCN1C(=O)/C(=C\c2cccs2)SC1=S)Nc1ccc(Cl)cc1`: the displacement was determined as 77.4%.

On to `O=C(COc1ccc(Cl)cc1Br)NNC(=O)c1ccncc1`, for which the displacement amounted to -4.5%.

Consider `C=CCOC(=O)C1=C(C)NC(=S)NC1c1ccccc1OCC` (centres undefined), for which the displacement worked out at 2.1%.

On to `Cc1cccc(NC(=O)CN(c2ccc(C(C)C)cc2)S(=O)(=O)c2ccccc2)c1`, for which the displacement is 2.4%.

Turning to `CCOC(=O)C(=C/C=C/c1ccccc1)C(=O)OCC`, the displacement was determined as -2.3%.

Take `COc1c(Br)cc(Br)cc1/C=c1\sc2nc3ccccc3n2c1=O`: the displacement was 21.9%.

As to `CCOC(=O)C1=C(C)N=c2s/c(=C\c3ccc(C)cc3)c(=O)n2C1c1cccc([N+](=O)[O-])c1` (centres undefined), the displacement was 127%.

On to `COCCNC(=O)c1nn2c(C(F)(F)F)cc(-c3ccc(OC)cc3)nc2c1Cl`, for which the displacement came out at -2.4%.

As for `COc1cccc2cc(-c3nc(-c4ccccc4)cs3)c(=O)oc12`, the displacement was found to be 7.8%.

For the molecule `CC(=O)Nc1ccc(NC2=C(Cl)C(=O)c3ccccc3C2=O)cc1`, the displacement amounted to 7.1%.

Take `O=C(O)C(Cc1ccccc1)N1C(=O)/C(=C/c2ccc(Br)cc2)SC1=S` (centres undefined): the displacement is 11.6%.

In the case of `CN1C(=O)NC(=O)/C(=C/c2ccc(-c3ccc([N+](=O)[O-])cc3Cl)o2)C1=O`, the displacement was found to be 93.6%.

In the case of `COc1ccccc1/C=c1/sc2nc(-c3ccc(Cl)cc3Cl)nn2c1=O`, the displacement stood at 7.3%.

For `CCN1C(=O)c2cccc3c(NC(=O)c4ccc(S(=O)(=O)N(C)C)cc4)ccc1c23`, the displacement was 84.1%.

As to `Cc1ccnc(N2C(=O)c3ccc(C(=O)O)cc3C2=O)c1`, the displacement was 1.9%.

In the case of `O=c1/c(=C\c2ccc(OCc3cccc4ccccc34)cc2)sc2nc3ccccc3n12`, the displacement was found to be 11.6%.

For `COc1cccc(CN2CCN(Cc3cccnc3)CC2)c1`, the displacement was -13.5%.

Take `CCCS(=O)(=O)c1c(S(=O)(=O)CCC)c2c(C)cccn2c1C(N)=O`: the displacement is -9.8%.

On to `O=C(Nc1ccc(N2CCOCC2)cc1)c1ccc(-c2ccc(Cl)cc2Cl)o1`, for which the displacement was -4.5%.

Regarding `CC1=CC(=O)C=C/C1=N\OS(=O)(=O)c1ccccc1`, the displacement is 25.4%.

Take `O=C(CSc1ccc(Cl)cc1)NCCc1ccc(F)cc1`: the displacement was -8.3%.

For `O=C(Nc1ccc(Cl)cn1)c1ccc(-c2ccc([N+](=O)[O-])cc2)o1`, the displacement stood at 13.9%.

Consider `COc1ccc(C(=O)Nc2ccc(O)c(-c3nc4cc(Cl)ccc4o3)c2)cc1`, for which the displacement was determined as 40.1%.

`CCOC(=O)c1c[nH]c2cc(C(=O)OC)ccc2c1=O`: the displacement came out at -19.8%.

For the molecule `CC(C)(C)c1cc(/C=N/Nc2nnc3c(n2)[nH]c2ccccc23)cc(C(C)(C)C)c1O`, the displacement came to 4.8%.

With `O=C(O)c1cccc(NC2=C(Cl)C(=O)N(c3ccc(Cl)cc3)C2=O)c1`, the displacement came out at 32%.

`Cc1cccc(-c2noc(-c3ccc(C)c([N+](=O)[O-])c3)n2)c1`: the displacement turned out to be 76.1%.

For the molecule `Cc1cccc(N2C(=O)S/C(=C\c3ccccc3)C2=O)c1`, the displacement came to 12.3%.

As to `COCCc1nnc(NC(=O)Cc2ccccc2)s1`, the displacement was determined as 1.2%.

Regarding `Cc1ccc(C(=O)/C=C/Nc2ccc(Cl)c(Cl)c2)cc1`, the displacement amounted to 126%.

Turning to `COc1cc(/C=C2\SC(N)=NC2=O)cc(OC)c1`, the displacement was determined as -9.9%.

For the molecule `CCOc1ccc(C(=O)Nc2cccc(-c3nc4cc(C)ccc4o3)c2C)cc1`, the displacement was 17.4%.

Consider `CN(C)c1cccc2c(C(NS(=O)(=O)c3ccccc3)C(Cl)(Cl)Cl)ccc(N(C)C)c12` (centres undefined), for which the displacement is 144%.

As for `Cc1[nH]n(-c2ccc([N+](=O)[O-])cc2)c(=O)c1C=NC1CCCCC1`, the displacement was -1.9%.

Regarding `COc1cc(/C=c2/sc3nc4ccccc4n3c2=O)cc(Br)c1OCc1ccccc1`, the displacement came to 1.8%.

As to `N#C/C(=C\c1ccc(-c2ccc(Cl)c(Cl)c2)o1)c1ccccc1`, the displacement was 135%.

For `O=C(COc1ccccc1Cl)N1CCN(c2ccc([N+](=O)[O-])cc2)CC1`, the displacement is -3.3%.

Regarding `CCc1ccccc1NC(=O)c1c(NC(=O)c2ccccc2Cl)sc2c1CCC2`, the displacement came out at 61.2%.

Take `Cc1ccc(/C=N\N2CCN(c3ccccc3)CC2)cc1`: the displacement came out at -3.9%.

As to `Cc1cc(C)n(C2CC(=O)N(c3ccccc3)C2=O)n1` (centres undefined), the displacement is 0.8%.

As for `Nc1ccc2nc(SCC(=O)Nc3cccc(C(F)(F)F)c3)sc2c1`, the displacement was found to be -3.3%.

For `N#C/C(=C\c1ccc(-c2ccccc2)o1)C(=O)Nc1ccc(C#N)cc1`, the displacement was determined as 168%.

`O=S(=O)(Nc1nc2ccccc2nc1Nc1ccccc1)c1ccccc1`: the displacement was 16.9%.

`CCO/C=N/C1=C(C#N)C(c2ccccc2)C2=C(CC(C)(C)CC2=O)O1` (centres undefined): the displacement is 4.5%.

Consider `C=C(Br)Cn1c(C)nc2ccccc21`, for which the displacement is 14.6%.

For `O=C1S/C(=C\c2ccc(Br)cc2)C(=O)N1c1ccc(Cl)cc1`, the displacement was -3.3%.

Take `COc1ccc(/C=C2\SC(=O)NC2=S)cc1`: the displacement turned out to be 67.8%.

`COc1cc(/C=C2/SC(=S)N(C)C2=O)ccc1OCCOc1ccc(Br)cc1`: the displacement came out at 2.3%.

Regarding `Nc1ccc(C(=O)Nc2cccc(O)c2)cc1`, the displacement turned out to be 11.4%.

`CN1CCN(c2c([N+](=O)[O-])c(=O)n(C)c3ccccc23)CC1`: the displacement is -4.8%.

On to `O=C(CCCN1C(=O)c2ccccc2C1=O)Nc1cccnc1`, for which the displacement was determined as 20.6%.

In the case of `O=C1c2cccc3c(N4CCCCC4)ccc(c23)C(=O)N1c1ccc(Cl)cc1`, the displacement is 5.7%.

With `Cc1occc1C(=O)N/N=C/c1ccc(O)cc1O`, the displacement was determined as 78.5%.

These data come from PubChem BioAssay AID1240 (Sanford-Burnham Center for Chemical Genomics, 2008).
